Results as given in the supplement of paper PMC11732987, “Enantioselective OTUD7B fragment discovery through chemoproteomics screening and high-throughput optimisation” (Communications Chemistry, 2025).

Key:
Experiment in all cases: log2 ratio of Biotin-Ahx-Ub-VS probe labelling (fragment/DMSO); higher = less target engagement (more negative = stronger competition), active = hit call of the paper (q ≤ 0.05, log2 ratio ≤ -1)
Settings in all cases: compound concentration: 200 uM; treatment time: 3 h
USP19 = biological target: T1, USP19 (UniProt O94966)
T1 sequence (whole entry): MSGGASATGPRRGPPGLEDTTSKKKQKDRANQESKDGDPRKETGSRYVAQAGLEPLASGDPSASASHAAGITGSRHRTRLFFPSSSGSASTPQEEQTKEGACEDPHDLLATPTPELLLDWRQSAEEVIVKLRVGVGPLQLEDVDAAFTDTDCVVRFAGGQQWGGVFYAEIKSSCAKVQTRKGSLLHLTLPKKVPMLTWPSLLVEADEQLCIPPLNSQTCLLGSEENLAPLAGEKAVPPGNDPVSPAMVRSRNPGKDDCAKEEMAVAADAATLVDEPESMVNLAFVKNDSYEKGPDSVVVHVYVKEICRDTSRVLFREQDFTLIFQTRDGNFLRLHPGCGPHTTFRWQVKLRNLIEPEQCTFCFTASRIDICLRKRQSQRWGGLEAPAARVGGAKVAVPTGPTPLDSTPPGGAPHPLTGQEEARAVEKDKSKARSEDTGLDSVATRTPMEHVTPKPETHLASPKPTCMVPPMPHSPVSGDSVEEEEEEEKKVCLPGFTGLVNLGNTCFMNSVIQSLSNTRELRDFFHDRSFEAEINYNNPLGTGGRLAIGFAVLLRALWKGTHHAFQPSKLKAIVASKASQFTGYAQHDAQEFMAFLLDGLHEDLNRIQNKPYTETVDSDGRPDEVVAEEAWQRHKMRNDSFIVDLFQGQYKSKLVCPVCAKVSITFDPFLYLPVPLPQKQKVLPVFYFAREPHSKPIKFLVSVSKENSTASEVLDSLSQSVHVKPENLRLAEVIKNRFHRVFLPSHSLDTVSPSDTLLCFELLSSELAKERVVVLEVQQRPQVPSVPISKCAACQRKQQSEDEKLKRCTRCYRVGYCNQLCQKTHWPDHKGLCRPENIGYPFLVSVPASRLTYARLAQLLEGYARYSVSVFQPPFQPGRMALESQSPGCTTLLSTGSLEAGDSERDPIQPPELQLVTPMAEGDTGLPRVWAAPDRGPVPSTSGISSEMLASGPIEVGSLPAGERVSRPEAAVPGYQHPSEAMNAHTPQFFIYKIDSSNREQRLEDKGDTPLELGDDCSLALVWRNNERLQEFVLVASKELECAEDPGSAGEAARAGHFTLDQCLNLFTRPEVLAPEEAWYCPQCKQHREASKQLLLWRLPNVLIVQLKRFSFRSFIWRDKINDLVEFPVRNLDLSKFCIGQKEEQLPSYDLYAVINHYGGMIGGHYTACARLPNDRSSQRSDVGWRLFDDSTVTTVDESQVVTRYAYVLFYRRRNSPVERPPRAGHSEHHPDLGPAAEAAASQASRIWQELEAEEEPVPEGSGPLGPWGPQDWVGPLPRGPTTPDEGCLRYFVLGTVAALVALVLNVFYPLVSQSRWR
Outline: (§1)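 HEK293T lysate (495 µg per sample, in Tris/CHAPS/IGEPAL buffer with protease inhibitors) was treated in triplicate with fragment at 200 µM or with DMSO for 3 h. It was then treated with Biotin-Ahx-Ub-VS (0.5 µM final) for 1 h. Labelled DUBs were NeutrAvidin-enriched, digested with LysC and trypsin, and run by diaPASEF LC-MS/MS. Spectronaut label-free quantities were global-median-normalised. Values are average log2 ratios fragment/DMSO by unpaired t-test, using proteins with ≥2 unique peptides.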

USP24 = USP24 (UniProt Q9UPU5)
Outline: as §1

USP25 = biological target: T2, USP25 (UniProt Q9UHP3)
T2 sequence (whole entry): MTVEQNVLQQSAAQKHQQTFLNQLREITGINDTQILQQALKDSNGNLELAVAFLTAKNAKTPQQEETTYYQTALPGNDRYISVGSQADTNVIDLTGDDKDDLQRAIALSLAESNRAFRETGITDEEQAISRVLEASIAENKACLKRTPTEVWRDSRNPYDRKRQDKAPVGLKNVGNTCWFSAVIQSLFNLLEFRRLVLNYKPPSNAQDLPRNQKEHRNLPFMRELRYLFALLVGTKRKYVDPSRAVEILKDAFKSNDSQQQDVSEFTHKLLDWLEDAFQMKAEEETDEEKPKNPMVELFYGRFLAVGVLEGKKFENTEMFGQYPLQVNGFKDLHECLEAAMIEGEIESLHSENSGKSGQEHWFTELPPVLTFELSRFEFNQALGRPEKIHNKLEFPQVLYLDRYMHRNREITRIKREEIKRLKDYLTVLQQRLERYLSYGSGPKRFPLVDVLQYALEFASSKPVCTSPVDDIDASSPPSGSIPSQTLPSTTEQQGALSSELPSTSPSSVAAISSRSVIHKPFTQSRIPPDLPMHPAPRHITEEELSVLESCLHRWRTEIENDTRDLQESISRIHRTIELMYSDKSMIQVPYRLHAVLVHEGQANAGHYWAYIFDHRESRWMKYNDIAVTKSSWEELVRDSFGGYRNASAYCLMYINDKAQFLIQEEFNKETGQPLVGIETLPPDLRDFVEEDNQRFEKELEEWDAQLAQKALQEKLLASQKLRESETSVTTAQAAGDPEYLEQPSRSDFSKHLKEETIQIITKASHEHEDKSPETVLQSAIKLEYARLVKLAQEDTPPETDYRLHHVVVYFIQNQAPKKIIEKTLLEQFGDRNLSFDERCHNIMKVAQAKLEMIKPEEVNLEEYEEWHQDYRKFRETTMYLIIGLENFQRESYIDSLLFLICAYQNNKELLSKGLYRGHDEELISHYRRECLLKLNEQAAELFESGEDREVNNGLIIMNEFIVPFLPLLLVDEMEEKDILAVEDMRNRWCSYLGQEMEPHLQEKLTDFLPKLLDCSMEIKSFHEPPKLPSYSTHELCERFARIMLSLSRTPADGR
Outline: as §1

USP28 = biological target: T3, USP28 (UniProt Q96RU2)
T3 sequence (whole entry): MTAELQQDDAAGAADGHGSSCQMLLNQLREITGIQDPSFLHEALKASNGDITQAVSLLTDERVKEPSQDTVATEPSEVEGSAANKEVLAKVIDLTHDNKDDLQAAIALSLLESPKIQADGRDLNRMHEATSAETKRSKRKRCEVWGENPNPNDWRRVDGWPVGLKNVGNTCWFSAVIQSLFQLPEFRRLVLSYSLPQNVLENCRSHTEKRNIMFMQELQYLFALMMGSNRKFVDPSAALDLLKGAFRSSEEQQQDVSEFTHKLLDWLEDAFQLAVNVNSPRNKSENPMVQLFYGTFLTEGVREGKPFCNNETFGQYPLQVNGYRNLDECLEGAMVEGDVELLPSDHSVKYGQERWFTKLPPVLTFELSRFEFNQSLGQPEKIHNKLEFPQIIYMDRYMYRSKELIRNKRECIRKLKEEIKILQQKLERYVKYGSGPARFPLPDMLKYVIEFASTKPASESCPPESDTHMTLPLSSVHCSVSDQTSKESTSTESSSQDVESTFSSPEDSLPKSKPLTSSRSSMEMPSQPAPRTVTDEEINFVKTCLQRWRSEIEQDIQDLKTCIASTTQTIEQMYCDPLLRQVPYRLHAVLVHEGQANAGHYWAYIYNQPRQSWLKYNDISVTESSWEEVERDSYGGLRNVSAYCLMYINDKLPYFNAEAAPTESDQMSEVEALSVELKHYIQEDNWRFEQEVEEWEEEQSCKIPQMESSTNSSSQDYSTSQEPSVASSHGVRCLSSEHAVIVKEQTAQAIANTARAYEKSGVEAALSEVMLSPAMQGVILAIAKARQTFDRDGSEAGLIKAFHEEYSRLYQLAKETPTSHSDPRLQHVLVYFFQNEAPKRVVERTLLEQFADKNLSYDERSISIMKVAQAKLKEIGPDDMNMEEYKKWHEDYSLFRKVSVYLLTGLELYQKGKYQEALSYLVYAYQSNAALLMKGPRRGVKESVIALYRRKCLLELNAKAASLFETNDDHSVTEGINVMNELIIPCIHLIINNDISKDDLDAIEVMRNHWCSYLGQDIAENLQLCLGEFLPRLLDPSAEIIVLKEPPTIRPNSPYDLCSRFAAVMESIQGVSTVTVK
Outline: as §1

Measured: log2 ratio of Biotin-Ahx-Ub-VS probe labelling

Sequence of USP24 (Q9UPU5 whole entry): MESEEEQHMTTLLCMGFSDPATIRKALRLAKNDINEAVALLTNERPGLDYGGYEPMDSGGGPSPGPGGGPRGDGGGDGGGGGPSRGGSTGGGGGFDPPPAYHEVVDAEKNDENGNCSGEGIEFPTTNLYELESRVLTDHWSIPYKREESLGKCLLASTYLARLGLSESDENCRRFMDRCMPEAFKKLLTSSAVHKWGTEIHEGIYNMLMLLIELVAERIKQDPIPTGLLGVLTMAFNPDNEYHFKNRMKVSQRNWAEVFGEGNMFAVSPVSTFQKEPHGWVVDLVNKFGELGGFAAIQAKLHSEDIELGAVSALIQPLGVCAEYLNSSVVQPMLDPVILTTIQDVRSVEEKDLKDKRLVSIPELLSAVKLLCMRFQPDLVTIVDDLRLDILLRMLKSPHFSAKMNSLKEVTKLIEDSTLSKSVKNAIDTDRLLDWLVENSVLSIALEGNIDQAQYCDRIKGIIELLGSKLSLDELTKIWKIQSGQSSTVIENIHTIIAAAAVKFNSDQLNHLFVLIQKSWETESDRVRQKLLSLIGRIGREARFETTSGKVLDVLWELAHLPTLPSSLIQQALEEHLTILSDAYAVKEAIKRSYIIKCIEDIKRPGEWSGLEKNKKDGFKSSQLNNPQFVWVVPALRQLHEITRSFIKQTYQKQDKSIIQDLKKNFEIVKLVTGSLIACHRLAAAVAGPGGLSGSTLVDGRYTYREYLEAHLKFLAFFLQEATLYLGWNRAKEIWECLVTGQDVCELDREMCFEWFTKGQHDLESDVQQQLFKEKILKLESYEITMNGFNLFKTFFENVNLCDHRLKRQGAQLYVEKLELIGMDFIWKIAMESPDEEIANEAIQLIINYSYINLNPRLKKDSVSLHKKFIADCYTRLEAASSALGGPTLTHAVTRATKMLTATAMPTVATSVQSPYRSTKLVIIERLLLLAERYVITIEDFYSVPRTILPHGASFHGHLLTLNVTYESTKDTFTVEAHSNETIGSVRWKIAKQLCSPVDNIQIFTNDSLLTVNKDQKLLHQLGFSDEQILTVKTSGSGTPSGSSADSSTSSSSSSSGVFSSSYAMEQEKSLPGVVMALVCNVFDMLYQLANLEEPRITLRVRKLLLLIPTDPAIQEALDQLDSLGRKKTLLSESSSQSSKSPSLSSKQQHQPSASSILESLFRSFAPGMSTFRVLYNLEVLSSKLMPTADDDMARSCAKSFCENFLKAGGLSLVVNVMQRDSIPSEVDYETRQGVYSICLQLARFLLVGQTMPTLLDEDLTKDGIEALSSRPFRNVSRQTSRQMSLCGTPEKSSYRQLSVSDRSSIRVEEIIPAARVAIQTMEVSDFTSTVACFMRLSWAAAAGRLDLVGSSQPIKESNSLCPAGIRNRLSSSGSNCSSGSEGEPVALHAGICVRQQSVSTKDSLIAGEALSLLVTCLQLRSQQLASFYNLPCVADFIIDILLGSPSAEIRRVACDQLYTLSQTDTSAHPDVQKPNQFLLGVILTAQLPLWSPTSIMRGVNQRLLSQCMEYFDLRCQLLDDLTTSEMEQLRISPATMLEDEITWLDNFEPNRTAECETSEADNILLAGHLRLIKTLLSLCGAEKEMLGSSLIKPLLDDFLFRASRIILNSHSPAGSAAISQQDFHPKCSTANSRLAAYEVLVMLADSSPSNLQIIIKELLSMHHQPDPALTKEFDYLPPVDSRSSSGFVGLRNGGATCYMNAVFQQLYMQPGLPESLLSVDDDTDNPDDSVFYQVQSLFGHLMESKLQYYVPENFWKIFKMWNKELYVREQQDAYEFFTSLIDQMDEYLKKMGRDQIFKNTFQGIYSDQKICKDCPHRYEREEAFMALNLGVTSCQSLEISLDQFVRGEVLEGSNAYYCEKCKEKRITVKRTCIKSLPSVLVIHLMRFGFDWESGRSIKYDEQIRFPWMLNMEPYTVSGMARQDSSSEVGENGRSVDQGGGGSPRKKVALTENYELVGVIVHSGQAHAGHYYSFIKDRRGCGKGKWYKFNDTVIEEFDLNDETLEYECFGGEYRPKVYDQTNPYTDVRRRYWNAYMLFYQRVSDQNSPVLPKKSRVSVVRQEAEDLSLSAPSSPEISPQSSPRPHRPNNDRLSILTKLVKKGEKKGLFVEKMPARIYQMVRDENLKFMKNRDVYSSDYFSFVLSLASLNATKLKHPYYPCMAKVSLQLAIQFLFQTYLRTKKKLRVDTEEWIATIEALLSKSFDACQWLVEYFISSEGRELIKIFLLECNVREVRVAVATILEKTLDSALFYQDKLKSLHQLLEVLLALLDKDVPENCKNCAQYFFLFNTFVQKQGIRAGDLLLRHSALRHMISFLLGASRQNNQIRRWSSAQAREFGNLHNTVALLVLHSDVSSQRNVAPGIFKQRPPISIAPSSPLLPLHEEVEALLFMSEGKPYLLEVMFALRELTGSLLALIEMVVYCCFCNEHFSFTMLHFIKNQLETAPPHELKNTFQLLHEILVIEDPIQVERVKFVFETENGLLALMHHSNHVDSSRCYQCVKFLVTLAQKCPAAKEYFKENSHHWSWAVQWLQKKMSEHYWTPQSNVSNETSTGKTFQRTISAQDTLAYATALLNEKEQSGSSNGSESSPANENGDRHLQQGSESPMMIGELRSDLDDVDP

O=C(CCl)N[C@H]1CCS(=O)(=O)c2ccccc21
inactive: USP19 -0.274 | USP24 -0.386 | USP25 -0.264 | USP28 -0.582
